In PubChem BioAssay (NCATS):
Results filed as inconclusive are left out. Active and inactive are the calls of the source. Unless noted, the call rests on the fitted dose curve; in most records, active means well fitted curve in the direction sought with a large enough effect; inconclusive means small, poorly fitted or top-dose-only effect, or another doubt; inactive means no such curve, though single readings can be large; an effect the other way counts as inactive or inconclusive.

Legend:
[1] = qHTS assay for measurement of the activity of small molecule inhibitors on Zika virus induced Caspase-3 activity in human iPSC derived neural progenitor cells (hNPCs) (AID 1224857); conditions: hNPCs ZIKV-induced caspase-3/7, Caspase-Glo luminescence, 6 h; series mostly up to 45.7 µM; further: nearly all actives have a fitted effect of over 65% in size
How it was run: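 Quantitative HTS format: human iPSC neural progenitors, 1 h compound pretreatment, ZIKV 2 FFU/cell for 6 h at 37 C. Percent inhibition derived from luminescent caspase-3/7 signal between uninfected and infected controls.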

[2] = qHTS assay for measurement of the activity of small molecule inhibitors on Zika virus induced Caspase-3 activity in human astrocytoma cells (AID 1224859); conditions: SNB-19 ZIKV-induced caspase-3/7, luminescence, 6 h; series mostly up to 45.7 µM
How it was run: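 Readout is luminescence from Caspase-Glo 3/7 added after a 6 h ZIKV infection (2 FFU/cell) of compound-pretreated (1 h) SNB-19 cells; data expressed as % inhibition versus uninfected and infected wells.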

[3] = P-glycoprotein substrates identified in KB-8-5-11 adenocarcinoma cell line, qHTS therapeutic library screen (AID 1346987); conditions: KB-8-5-11 (P-gp overexpressing) viability, CellTiter-Glo, 72 h; series mostly up to 44.5 µM; further: nearly all actives have a fitted effect of over 65% in size; further: potency means the concentration at half of the fitted maximal effect
How it was run: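 Steps: plate 500 KB-8-5-11 cells/well in DMEM + 10% FCS (colchicine removed); pin compounds in dose-response; incubate 72 h, 37 degree C, 5% CO2; add CellTiter-Glo, 5 min; read luminescence.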

[4] = NS1 protein of Zika virus - qHTS assay to identify small molecule inhibitors in human HEK 293 cells (AID 1347053); conditions: HEK293 ZIKV MR766 infection, NS1 TR-FRET, 24 h; series mostly up to 46.1 µM; further: nearly all actives have a fitted effect of over 55% in size
How it was run: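 HEK 293 cells, seeded 20 h at 37 C, were pretreated with compound 1 h, then infected with ZIKV MR766 (MOI = 0.5) for 24 h. NS1 was read by TR-FRET with two anti-NS1 antibodies, normalized to uninfected and infected wells.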

[5] = qHTS assay to identify small molecule inhibitors of chordoma cells - UCH-2 (AID 1259356); conditions: UCH-2 chordoma viability, CellTiter-Glo ATP luminescence, 48 h; series mostly up to 46.1 µM
[6] = P-glycoprotein substrates identified in KB-3-1 adenocarcinoma cell line, qHTS therapeutic library screen (AID 1346986); conditions: KB-3-1 parental cells viability, CellTiter-Glo, 72 h; at 44.5 µM (top of the series) unless noted; further: nearly all actives have a fitted effect of over 60% in size
How it was run: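 Resistance attributable to P-gp was assessed by comparing AC50 in KB-8-5-11 with parental KB-3-1 and by tariquidar reversal. Cells were exposed 72 h and viability read by CellTiter-Glo.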

[7] = target: T1, Tyrosine-protein phosphatase non-receptor type substrate 1 (Homo sapiens) + Leukocyte surface antigen CD47 (Homo sapiens) (UniProt P78324+Q08722); test: CD47-SIRPalpha protein protein interaction - LANCE assay qHTS validation (AID 1347057; active means well fitted curve in the direction sought with a large enough effect in the signal ratio, with a control signal flat, not every such curve was filed as active; the % refers to the signal ratio); conditions: Recombinant CD47-His / biotin-SIRPalpha, TR-FRET ratio; series mostly up to 38.3 µM
How it was run: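 First, His-tagged CD47 and Eu-labelled anti-His antibody met the compound for 30 min; next, site-specifically biotinylated SIRPalpha was added for 30 min; finally streptavidin-APC was added before reading the TR-FRET ratio.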

[8] = target: T1, Tyrosine-protein phosphatase non-receptor type substrate 1 (Homo sapiens) + Leukocyte surface antigen CD47 (Homo sapiens); test: CD47-SIRPalpha protein protein interaction - HTRF assay qHTS validation (AID 1347058; active means well fitted curve in the direction sought with a large enough effect in the signal ratio, not every such curve was filed as active; the % refers to the signal ratio;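 further: recombinant soluble extracellular CD47 with His tag and biotinylated SIRPalpha domains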); conditions: TR-FRET HTRF CD47-His / biotin-SIRPalpha binding, ratio 665/615; series mostly up to 38.3 µM
How it was run: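 TR-FRET read (Ch1/Ch2 ratio) of soluble extracellular CD47 and Avi-biotinylated SIRPalpha domains in PBS pH 7.4 with 0.05% IGEPAL; 7-point compound titration. Sequential 30 min room-temperature steps; non-biotinylated SIRPalpha as control inhibitor.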

[9] = Natriuretic polypeptide receptor (hNpr1) antagonism - Pilot counterscreen GloSensor control cell line (AID 1347045; calls by dose curve); conditions: HEK293 cGMP GloSensor cells, SNP-stimulated luminescence, 20 min; series mostly up to 38.3 µM
How it was run: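 Luminescence was read before and 20 min after adding 50 uM SNP, which stimulates soluble guanylyl cyclase. The HEK293 cells expressing the GloSensor cGMP sensor had been preloaded with 2% reagent for 2 h and treated with compound.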

[10] = target: Atrial natriuretic peptide receptor 1 (Homo sapiens) (UniProt P16066); test: Natriuretic polypeptide receptor (hNpr1) antagonism - Pilot screen (AID 1347049; calls by dose curve;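 further: agonist-evoked cGMP luminescence read 20 min after hNppA addition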); conditions: hNpr1 cells, antagonist mode cGMP read-out; series mostly up to 57.5 µM
How it was run: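 HEK293 cells co-expressing hNpr1 and the GloSensor pGS-40F cGMP luciferase sensor were preloaded with 2% GloSensor reagent for 2 h. Compounds were added for 30 min at room temperature, then cells were stimulated with 0.1 nM hNppA for 20 min before luminescence readout.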

Measured: Potency

T1 sequence (P78324 whole entry, looked up): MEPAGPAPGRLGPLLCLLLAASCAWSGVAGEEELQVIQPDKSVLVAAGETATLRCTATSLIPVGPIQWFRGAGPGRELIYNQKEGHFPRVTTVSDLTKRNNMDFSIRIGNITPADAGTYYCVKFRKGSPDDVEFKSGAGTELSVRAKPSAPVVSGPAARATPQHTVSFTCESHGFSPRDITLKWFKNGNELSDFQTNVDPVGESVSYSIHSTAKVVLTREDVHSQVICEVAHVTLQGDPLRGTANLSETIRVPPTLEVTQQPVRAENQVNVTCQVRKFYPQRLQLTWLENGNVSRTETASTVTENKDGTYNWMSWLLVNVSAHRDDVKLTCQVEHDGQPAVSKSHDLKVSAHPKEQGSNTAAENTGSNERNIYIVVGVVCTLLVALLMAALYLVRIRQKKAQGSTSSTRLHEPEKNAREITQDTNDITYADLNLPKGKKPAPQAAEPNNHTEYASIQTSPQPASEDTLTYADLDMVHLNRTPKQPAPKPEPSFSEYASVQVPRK
T1 sequence (Q08722 whole entry, looked up): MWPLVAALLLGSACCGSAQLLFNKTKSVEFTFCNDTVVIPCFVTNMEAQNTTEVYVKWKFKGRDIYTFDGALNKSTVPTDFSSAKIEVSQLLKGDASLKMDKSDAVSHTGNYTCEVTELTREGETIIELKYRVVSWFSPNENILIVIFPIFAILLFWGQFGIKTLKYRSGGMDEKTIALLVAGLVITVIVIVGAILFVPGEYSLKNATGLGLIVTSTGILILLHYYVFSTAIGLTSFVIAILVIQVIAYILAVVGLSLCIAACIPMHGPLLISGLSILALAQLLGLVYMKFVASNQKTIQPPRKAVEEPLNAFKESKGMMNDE
Chain of Atrial natriuretic peptide receptor 1 (Homo sapiens) (P16066 whole entry, looked up): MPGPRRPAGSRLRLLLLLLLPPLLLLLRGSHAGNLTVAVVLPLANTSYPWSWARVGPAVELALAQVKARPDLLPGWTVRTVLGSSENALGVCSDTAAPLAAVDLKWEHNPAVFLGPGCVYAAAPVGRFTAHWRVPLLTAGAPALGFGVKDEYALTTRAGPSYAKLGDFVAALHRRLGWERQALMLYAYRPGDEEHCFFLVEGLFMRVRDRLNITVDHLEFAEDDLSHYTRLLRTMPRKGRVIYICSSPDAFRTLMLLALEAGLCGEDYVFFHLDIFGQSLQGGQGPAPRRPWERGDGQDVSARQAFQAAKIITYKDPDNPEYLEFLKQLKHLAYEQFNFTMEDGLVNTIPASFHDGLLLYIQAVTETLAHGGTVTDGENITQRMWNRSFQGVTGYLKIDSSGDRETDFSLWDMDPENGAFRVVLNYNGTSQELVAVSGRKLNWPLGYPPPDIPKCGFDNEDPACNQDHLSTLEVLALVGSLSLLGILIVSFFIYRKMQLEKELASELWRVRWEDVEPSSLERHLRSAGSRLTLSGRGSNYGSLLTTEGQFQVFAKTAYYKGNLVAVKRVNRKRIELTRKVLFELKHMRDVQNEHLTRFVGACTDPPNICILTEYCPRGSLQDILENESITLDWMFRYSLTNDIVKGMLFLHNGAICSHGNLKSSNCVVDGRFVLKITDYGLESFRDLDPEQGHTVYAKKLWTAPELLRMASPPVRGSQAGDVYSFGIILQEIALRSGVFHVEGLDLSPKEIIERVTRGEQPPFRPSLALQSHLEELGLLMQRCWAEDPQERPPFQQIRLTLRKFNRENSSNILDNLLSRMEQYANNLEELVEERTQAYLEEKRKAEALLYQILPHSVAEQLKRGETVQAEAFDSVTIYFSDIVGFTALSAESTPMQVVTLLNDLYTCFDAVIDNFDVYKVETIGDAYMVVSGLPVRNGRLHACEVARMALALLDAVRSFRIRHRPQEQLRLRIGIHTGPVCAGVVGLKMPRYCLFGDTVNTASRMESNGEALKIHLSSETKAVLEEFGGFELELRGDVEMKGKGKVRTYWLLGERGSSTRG

CCN[C@@H](C)Cc1ccccc1
inactive: [1] | [2] | [3] | [4]

CC(C(=O)c1ccccc1)N(C)C (stereo not drawn)
inactive: [1] | [2] | [4]

CCN(CC)CCc1c[nH]c2ccccc12
inactive: [1] | [2] | [3] | [4]

CCN[C@H](C)Cc1cccc(C(F)(F)F)c1
inactive: [1] | [2] | [3] | [4]

C[C@H](N)C(=O)c1ccccc1
inactive: [1] | [2] | [3] | [4]

C=CCC1(C(C)CC)C(=O)NC(=O)NC1=O (stereo not drawn)
inactive: [1] | [2] | [4]

C[N+]1(CCF)[C@@H]2CC[C@H]1CC(OC(=O)C(O)(c1ccccc1)c1ccccc1)C2 (stereo partly drawn)
inactive: [1] | [2] | [3] | [4]

C=CCC1([C@H](C)CCC)C(=O)NC(=O)NC1=O
inactive: [1] | [2] | [3] | [4]

CN(C)CCc1c[nH]c2cccc(OP(=O)(O)O)c12
inactive: [1] | [2] | [4]

CC(C)(N)Cc1ccccc1Cl
inactive: [1] | [2] | [4]

CN1CC[C@]23c4c5ccc(O)c4O[C@H]2[C@@H](O)C=C[C@H]3[C@H]1C5
inactive: [1] | [2] | [3] | [4]

C[C@]12CCC(=O)C=C1CC[C@@H]1[C@H]3CC[C@](C)(O)[C@@]3(C)CC[C@@H]12
active: [3] 31.6 µM
inactive: [1] | [2]

COc1ccc2c3c1O[C@H]1[C@H](O)CC[C@H]4[C@@H](C2)N(C)CC[C@@]341
inactive: [1] | [2] | [3] | [4]

COC(=O)C(Cl)C(=O)OC
inactive: [1] | [2] | [3] | [4]

CCCN(CCC)C(=O)Cc1c(-c2ccc(Cl)cc2)nc2ccc(Cl)cn12
inactive: [1] | [2] | [4]

C[C@H]1[C@@H]2Cc3ccc(O)cc3[C@@]1(C)CCN2C
inactive: [1] | [2] | [3] | [4]

c1ccc(CN2CCNCC2)cc1
inactive: [1] | [2] | [3] | [4]

CC1(C)C(C=C(Cl)Cl)C1C(=O)OC(C#N)c1cccc(Oc2ccccc2)c1 (stereo not drawn)
inactive: [1] | [2] | [3] | [4]

COP(=S)(OC)Oc1ccc(S(=O)(=O)N(C)C)cc1
inactive: [1] | [2] | [5] | [3] | [4]

CNCC(=O)c1ccc(O)c(O)c1
inactive: [1] | [2] | [3] | [4]

CC(=O)C1CCOC1=O (stereo not drawn)
inactive: [1] | [2] | [4]

C[C@]12CC[C@H]3[C@@H](CCC4=CC(=O)CC[C@@H]43)[C@@H]1CC[C@@H]2OC(=O)CCC1CCCCC1
inactive: [1] | [2] | [4]

CC(Cc1ccccc1)NCCn1cnc2c1c(=O)n(C)c(=O)n2C (stereo not drawn)
inactive: [1] | [2] | [4]

COc1cc(OC)c(OC)cc1C=O
inactive: [1] | [2] | [3] | [4]

CCC(C)C(C)(COC(N)=O)COC(N)=O (stereo not drawn)
inactive: [1] | [2] | [4]

O=C(O)c1ccc(=O)[nH]c1
inactive: [1] | [2] | [4]

CCN[C@@H](C)Cc1cccc(C(F)(F)F)c1
inactive: [1] | [2] | [3] | [4]

C#CC(O)(C=CCl)CC (stereo not drawn)
inactive: [1] | [2] | [4]

COc1cccc(C(=O)CCN[C@@H](C)[C@H](O)c2ccccc2)c1
inactive: [1] | [2] | [3] | [4]

COP(=S)(OC)Oc1cc(Cl)c(Cl)cc1Cl
inactive: [1] | [2] | [3] | [4]

COc1cc(CCN)cc(OC)c1OC
inactive: [1] | [2] | [3] | [4]

COc1cc(CC(C)N)cc(OC)c1OC (stereo not drawn)
inactive: [1] | [2] | [3] | [4]

Nc1ccccc1
inactive: [1] | [2] | [3] | [4]

CCC(CC)(CNC(=O)CCCO)c1cccc(OC)c1
inactive: [1] | [2] | [4]

CCCOC(=O)c1cncn1C(C)c1ccccc1 (stereo not drawn)
inactive: [1] | [2] | [4]

C[C@]12CC[C@H]3[C@@H](CCC4=CC(=O)CC[C@@H]43)[C@@H]1CC[C@@H]2OC(=O)CCc1ccco1
inactive: [1] | [2] | [4]

CCCCCN(C)CCC(O)(P(=O)(O)O)P(=O)(O)O
inactive: [6] | [7] | [8]

Nc1ccn(C[C@@H](CO)OCP(=O)(O)O)c(=O)n1
inactive: [6] inactive [at 17.4 µM]

O=C(CCCN1CCC2(CC1)C(=O)NCN2c1ccccc1)c1ccc(F)cc1
inactive: [9] | [10] | [7] | [8]
